Measurements reported in PubChem BioAssay (Tox21).
Results filed as inconclusive are left out. The source made the active and inactive calls. Calls follow the shape of the dose curve; as a rule, active = well fitted curve in the direction sought with a large enough effect in the repeat runs; inconclusive = weak or mixed curves; inactive = no such curve, though single readings can be large; an effect the other way counts as inactive or inconclusive.

System: not listed separately
Assay: qHTS assay to identify small molecule antagonists of the estrogen receptor alpha (ER-alpha) signaling pathway using the BG1 cell line in the presence of 0.1 nM 17-beta-estradiol - cell viability counter screen (AID 1259241); also: nearly all actives have a fitted effect of over 40% in size; also: potency is read from the fitted curve at half-maximal effect
Settings: VM7Luc4E2 (BG1) viability, CellTiter-Fluor protease, 22 h, 0.1 nM estradiol agonist added; series mostly up to 92.4 µM; activity change, negative = cytotoxicity: at the top concentration
Method in brief: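 VM7Luc4E2 cells (endogenous ER-alpha, 4×ERE-luciferase), hormone-starved 5 days in charcoal-stripped FBS, were treated with compounds plus 0.1 nM 17beta-estradiol for 22 hr at 37C; viability read in same wells as CellTiter-Fluor live-cell protease fluorescence.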
% is scaled to controls: 0 for no effect and ±100 for the full control effect.

Structure (SMILES) | activity change, negative = cytotoxicity | Potency
CCSC(=O)N(CC)CC | 2.8% (inactive) | 
CC(C)C(=O)OCCOc1ccccc1 | 7.7% (inactive) | 
CCN(Cc1cccc(S(=O)(=O)O)c1)c1ccc(C(=C2C=CC(=[N+](CC)Cc3cccc(S(=O)(=O)O)c3)C=C2)c2ccccc2S(=O)(=O)[O-])cc1 |  | 19.4 µM (active)
CCCCCCCCCCCSCC(=O)O | -0.406% (inactive) | 

System: not listed separately
Assay: qHTS assay to identify small molecule antagonists of the androgen receptor (AR) signaling pathway using the MDA cell line in the presence of 0.5 nM R1881 - cell viability counter screen (AID 1259242); also: nearly all actives have a fitted effect of over 45% in size
Settings: MDA-kb2 viability, CellTiter-Fluor protease fluorescence, 16 h; series mostly up to 92.4 µM; viability change, negative = cytotoxic: at the top concentration
Method in brief: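 Cytotoxicity toward MDA-kb2 cells is measured by CellTiter-Fluor live-cell protease fluorescence after 16 hr compound exposure at 37C in the presence of 0.5 nM R1881 stimulator.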

Structure (SMILES) | viability change, negative = cytotoxic
N[C@@H](Cc1cc(I)c(O)c(I)c1)C(=O)O | -1.56% [at 42.5 µM] (inactive)
O=C(Nc1ccc(C(=O)O)c(O)c1)c1ccccc1 | -0.211% [at 42.5 µM] (inactive)
BrC(Br)C(Br)Br | 1.01% (inactive)
O=C(Oc1ccccc1)c1ccc2ccccc2c1O | -2.31% (inactive)
COC(=O)CC(C(C)=O)C(=O)OC (stereo unspecified) | -0.9% (inactive)
O=C(c1ccccc1)c1ccc(O)cc1 | 0.149% (inactive)
CC(CCc1ccc(O)cc1)NCCc1ccc(O)c(O)c1 (stereo unspecified) | -0.813% [at 42.5 µM] (inactive)
CCCCCCCCCCCCCOS(=O)(=O)O | -5.22% (inactive)
CCC(Cl)CC(Cl)C(Cl)C(Cl)C(Cl)C(C)Cl (stereo unspecified) | 0.388% [at 19 µM] (inactive)
COc1cc(NCc2ccc3nc(N)nc(N)c3c2C)cc(OC)c1OC | 1.55% [at 42.5 µM] (inactive)
Cc1ccc(Nc2c(F)cccc2Cl)c(CC(=O)O)c1 | 2.75% [at 42.5 µM] (inactive)

Target: Androgen receptor (Homo sapiens) (UniProt P10275)
Sequence (P10275 whole entry, looked up): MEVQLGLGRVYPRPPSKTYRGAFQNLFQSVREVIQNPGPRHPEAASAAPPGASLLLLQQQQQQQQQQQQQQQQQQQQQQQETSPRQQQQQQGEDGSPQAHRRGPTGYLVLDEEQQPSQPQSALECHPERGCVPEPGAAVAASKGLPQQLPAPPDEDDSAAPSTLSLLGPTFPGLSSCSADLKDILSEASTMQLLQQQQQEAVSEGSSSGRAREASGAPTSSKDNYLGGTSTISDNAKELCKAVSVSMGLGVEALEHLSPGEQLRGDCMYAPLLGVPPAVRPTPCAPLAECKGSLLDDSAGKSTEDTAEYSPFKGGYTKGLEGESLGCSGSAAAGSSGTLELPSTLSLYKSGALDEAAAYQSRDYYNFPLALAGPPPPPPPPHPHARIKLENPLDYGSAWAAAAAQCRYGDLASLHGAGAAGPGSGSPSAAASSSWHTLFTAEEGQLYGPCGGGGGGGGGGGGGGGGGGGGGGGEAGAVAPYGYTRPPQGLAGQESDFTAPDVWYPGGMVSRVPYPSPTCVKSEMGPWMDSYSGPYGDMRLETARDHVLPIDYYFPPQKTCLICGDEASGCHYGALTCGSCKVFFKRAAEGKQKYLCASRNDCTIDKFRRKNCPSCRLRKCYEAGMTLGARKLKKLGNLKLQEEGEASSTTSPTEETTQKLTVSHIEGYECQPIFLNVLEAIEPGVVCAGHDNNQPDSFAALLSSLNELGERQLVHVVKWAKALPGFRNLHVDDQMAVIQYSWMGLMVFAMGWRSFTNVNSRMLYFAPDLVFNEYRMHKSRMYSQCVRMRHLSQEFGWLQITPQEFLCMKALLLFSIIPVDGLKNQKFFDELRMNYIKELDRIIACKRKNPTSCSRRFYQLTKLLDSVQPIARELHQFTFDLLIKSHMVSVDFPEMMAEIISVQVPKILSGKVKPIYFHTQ
Assay: qHTS assay to identify small molecule antagonists of the androgen receptor (AR) signaling pathway using the MDA cell line in the presence of 0.5 nM R1881 (AID 1259243); also: nearly all actives have a fitted effect of over 50% in size; also: potency is read from the fitted curve at half-maximal effect
Settings: MDA-kb2 MMTV-luciferase, R1881 0.5 nM, 16 h; series mostly up to 92.4 µM; activity, negative = inhibition: at the top concentration
Method in brief: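 Steps: seed MDA-kb2 cells, incubate 5 hr at 37C; pin-transfer compounds in DMSO; add R1881 to 0.5 nM final; incubate 16 hr; add ONE-Glo, wait 30 min at room temperature; read luminescence.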

Structure (SMILES) | activity, negative = inhibition | Potency
BrC(Br)C(Br)Br | -3.94% (inactive) | 
O=C(Oc1ccccc1)c1ccc2ccccc2c1O | 50.7% (inactive) | 
COC(=O)CC(C(C)=O)C(=O)OC (stereo unspecified) | 10.4% (inactive) | 
O=C(c1ccccc1)c1ccc(O)cc1 |  | 24.6 µM (active)
CCCCCCCCCCCCCOS(=O)(=O)O | -10.3% (inactive) | 
CCC(Cl)CC(Cl)C(Cl)C(Cl)C(Cl)C(C)Cl (stereo unspecified) | 72.1% [at 19 µM] (inactive) | 

Target: Estrogen receptor (Homo sapiens) (UniProt P03372)
Sequence (P03372 whole entry, looked up): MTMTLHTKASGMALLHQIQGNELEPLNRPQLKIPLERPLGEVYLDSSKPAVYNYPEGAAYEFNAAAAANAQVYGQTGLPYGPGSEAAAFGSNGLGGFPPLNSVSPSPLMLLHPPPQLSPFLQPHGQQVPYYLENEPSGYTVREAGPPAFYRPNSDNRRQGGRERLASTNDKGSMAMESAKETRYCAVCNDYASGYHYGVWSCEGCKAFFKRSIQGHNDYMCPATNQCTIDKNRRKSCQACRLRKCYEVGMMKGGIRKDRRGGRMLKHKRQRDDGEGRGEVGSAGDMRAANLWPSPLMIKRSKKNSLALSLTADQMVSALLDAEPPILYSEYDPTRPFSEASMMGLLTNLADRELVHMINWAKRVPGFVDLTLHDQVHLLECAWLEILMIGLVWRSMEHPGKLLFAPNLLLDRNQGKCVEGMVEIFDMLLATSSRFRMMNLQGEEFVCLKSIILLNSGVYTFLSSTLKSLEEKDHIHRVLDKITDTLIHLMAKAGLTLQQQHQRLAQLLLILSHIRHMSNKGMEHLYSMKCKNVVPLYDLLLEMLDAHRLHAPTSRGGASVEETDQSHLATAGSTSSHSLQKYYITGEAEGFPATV
Assay: qHTS assay to identify small molecule antagonists of the estrogen receptor alpha (ER-alpha) signaling pathway using the BG1 cell line in the presence of 0.1 nM 17-beta-estradiol (AID 1259244); also: nearly all actives have a fitted effect of over 50% in size; also: potency is read from the fitted curve at half-maximal effect
Settings: VM7Luc4E2 (BG1) ERE-luciferase, antagonist mode, 0.1 nM E2, 22 h; series mostly up to 92.4 µM; activity change, negative = inhibition: at the top concentration
Method in brief: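 After 5 days in hormone-depleted medium (charcoal-stripped serum, no phenol red), VM7Luc4E2 cells were seeded, incubated 24 h, then co-treated with compound and 0.1 nM (final) estradiol for 22 h before luminescence detection.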

Structure (SMILES) | activity change, negative = inhibition | Potency
O=C1NC(=O)c2cccc3cccc1c23 | 36.4% (inactive) | 
Cc1ccc(NC(=O)N(C)C)cc1NC(=O)N(C)C | 0.19% (inactive) | 
O=[N+]([O-])C1(Br)COCOC1 | -21.6% (inactive) | 
O=C(O)c1cccc(Oc2ccccc2)c1 | -4.29% (inactive) | 
N[C@@H](Cc1cc(I)c(O)c(I)c1)C(=O)O | -0.945% [at 42.5 µM] (inactive) | 
O=C(Nc1ccc(C(=O)O)c(O)c1)c1ccccc1 | -6.54% [at 42.5 µM] (inactive) | 
O=c1[nH][nH]c(=O)c2cc([N+](=O)[O-])ccc12 | 0% (inactive) | 
O=C(Oc1ccccc1)c1ccc2ccccc2c1O | 48.3% (inactive) | 
NC(=O)c1ccccc1[N+](=O)[O-] | 9.5% (inactive) | 
Cc1ccc(N(CCO)CCO)cc1 | 9.65% (inactive) | 
CC(CCc1ccc(O)cc1)NCCc1ccc(O)c(O)c1 (stereo unspecified) | -5.27% [at 42.5 µM] (inactive) | 
Oc1ccc2c(c1)Cc1ccccc1-2 | 21.9% (inactive) | 
O=C(O)CO | 6.92% (inactive) | 
COc1cc(NCc2ccc3nc(N)nc(N)c3c2C)cc(OC)c1OC | -32.1% [at 42.5 µM] (inactive) | 
ClC1=C(Cl)C1(Cl)Cl | 2% (inactive) | 
Cc1ccc(Nc2c(F)cccc2Cl)c(CC(=O)O)c1 | 1.64% [at 42.5 µM] (inactive) | 
CCSC(=O)N(CC)CC | 0.0868% (inactive) | 
CC(C)C(=O)OCCOc1ccccc1 | -6.05% (inactive) | 
CCN(Cc1cccc(S(=O)(=O)O)c1)c1ccc(C(=C2C=CC(=[N+](CC)Cc3cccc(S(=O)(=O)O)c3)C=C2)c2ccccc2S(=O)(=O)[O-])cc1 |  | 12.2 µM (active)
CCCCCCCCCCCSCC(=O)O |  | 54.5 µM (active)
